PubChem BioAssay AID1259399 (Fisher Drug Discovery Resource Center, 2018)
Among all 160,000 compounds or so, about 240 (0.15%) were called active. The list comes from a sample in which actives are over-represented; it also holds similar structures and randomly drawn compounds. A number with no mark means an inactive call. Cut-off read from the data, not from the text of the source: active = inhibition above about 40%; inactive = the rest.

target: Cyclic GMP-AMP synthase (Mus musculus) (UniProt Q8C6L5); assay: cyclic GMP-AMP synthase inhibitors, mouse, primary biochemical chemiluminescence (AID 1259399); conditions: recombinant cGAS, Kinase-Glo ATP depletion luminescence; at 12.5 µM; hits give high values;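 note: 0% = negative control wells and 100% = reference inhibitor with no enzyme activity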
Sequence (Q8C6L5 whole entry, looked up): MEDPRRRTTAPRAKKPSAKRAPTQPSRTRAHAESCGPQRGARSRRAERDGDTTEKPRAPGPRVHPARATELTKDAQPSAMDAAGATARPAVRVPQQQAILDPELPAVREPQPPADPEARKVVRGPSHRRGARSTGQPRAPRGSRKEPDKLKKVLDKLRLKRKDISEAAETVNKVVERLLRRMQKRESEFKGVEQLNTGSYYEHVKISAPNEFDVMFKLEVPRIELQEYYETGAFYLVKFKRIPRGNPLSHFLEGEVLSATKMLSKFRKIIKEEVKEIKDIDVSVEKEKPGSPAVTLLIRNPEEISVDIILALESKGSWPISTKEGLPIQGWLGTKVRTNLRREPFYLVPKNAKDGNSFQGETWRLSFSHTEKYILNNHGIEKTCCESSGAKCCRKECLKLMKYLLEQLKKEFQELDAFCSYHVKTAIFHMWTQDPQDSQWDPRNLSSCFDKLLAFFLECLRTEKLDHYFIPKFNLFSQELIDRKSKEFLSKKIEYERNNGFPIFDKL

SMILES | inhibition
C=CCN(Cc1cccnc1)C(=O)C1CCCN1C(=O)C1CCCCC1 (stereo not given) | -14.1%
N#Cc1ccc(-c2csc(NC(=O)c3cc([N+](=O)[O-])ccc3Cl)n2)cc1 | -5.77%
COc1cc([N+](=O)[O-])cc2sc(NC(=O)C(C)C)nc12 | -2.21%
CCN1C(=O)N(C2Cc3ccccc3C2)C(=O)C12CCN(Cc1cccc3ncccc13)CC2 | -16.7%
CC(C)N(C(=O)CN1CCN(C(=O)c2cn(C)cc3c(=O)n(-c4ccccc4)nc2-3)CC1)C(C)C | -8.86%
CC12OC3(CCCCC3)C(C)(OC13CCCCC3)O2 | -2%
CC(C)CN(Cc1ccc(OS(=O)(=O)c2ccc(F)cc2)cc1)S(=O)(=O)c1ccc(Cl)cc1 | -3.83%
CCCCc1nc(N2CCN(C(=O)Cc3cccs3)CC2)c2c(C)nn(-c3ccc(F)cc3)c2n1 | -4.18%
CCn1nc(C(=O)N2CCN(c3ccccc3)CC2)c2c1CCN(C(=O)c1csc(SC)n1)C2 | -7.21%
C=CC[C@@H]1CC=C[C@@H](C)N1Cc1nc(-c2ccc(C)o2)oc1C | 0.508%
CCc1nc2c(OCCOc3ccc(F)cc3)cccn2c1N(C)C(=O)c1ccncc1 | -2.55%
O=C(Nc1cccc(-c2cccc(-c3ccc(F)cc3)n2)c1)c1c(F)c(F)c(F)c(F)c1F | -6.45%
CC(C)c1nnsc1C(=O)N1CCC2(CC1)C(=O)NCCN2C | -8.76%
Cc1ccccc1OCC(=O)N(CCn1cccn1)c1nc2ccccc2s1 | 3%
COc1ccc2[nH]c3c(c2c1)CCN(C(=O)COCc1ccccc1)C3COCc1ccccc1 (stereo not given) | -10.3%
COCCN1C(=O)C(c2c(C(C)C)[nH]n(-c3ccc(Cl)c(Cl)c3)c2=O)=C([n+]2ccccc2)C1=O | -8.94%
O=C(c1ccccc1Br)N1CCc2nc(-c3ccccc3)nc(N3CCCCC3)c2C1 | -6.08%
C/C(=N/OC(=O)C1CC1(c1ccccc1)c1ccccc1)c1ccccc1 (stereo not given) | -5.77%
COc1ccc(C(C)=O)cc1COc1ccc(C#N)cc1 | -12.7%
COc1ccc(-c2nnc3ccc(OCCNS(=O)(=O)c4cccs4)nn23)cc1 | -9.21%
CC(C)Nc1cc(N2CC(c3ccccn3)C2)ncn1 | -15.6%
O=C(CCN1C(=O)COc2ccccc21)N1CCC2(CCCO2)CC1 | -9.44%

SMILES | inhibition
CCc1ccc(NC(=O)CSc2nccn3nc(-c4ccc(C)cc4)cc23)cc1 | -6.93%
CCOc1ccc(C2c3[nH]c4ccccc4c3CCN2C(=O)CSC)cc1 (stereo not given) | -3.44%
CCOC(=O)C1=C(C)N=c2s/c(=C\c3ccc(Cl)c(Cl)c3)c(=O)n2C1c1cccs1 (stereo not given) | -4.71%
Cc1nc(C2(NCc3csc(-c4ccoc4)n3)CCCC2)no1 | -13.3%
Brc1ccc(N=c2oc3ccccc3cc2-c2nc3ccccc3[nH]2)cc1 | -0.816%
Cc1ccccc1N(CCCN1C(=O)c2cccc3cccc(c23)C1=O)C(=O)c1ccc([N+](=O)[O-])cc1 | 2.98%
C[N+](C)(CCCCCC[N+](C)(C)CCCN1C(=O)c2cccc3cccc(c23)C1=O)CCCN1C(=O)c2cccc3cccc(c23)C1=O | 75.6% (active)
CCc1cc(N2CCN(c3ccccc3F)CC2)nc(SCc2cccc(C(=O)NCC3CCCO3)c2)n1 (stereo not given) | -4.77%
O=C(c1ccc(F)cc1F)N1CCC(c2nc(-c3ccc4c(c3)OCO4)no2)CC1 | -1.48%
O=C1NC2(CCN(C(=O)COc3ccccc3)CC2)Nc2ccc(Cl)c(Cl)c21 | -6.89%
N#CC1C(=N)SC(=N)C(C#N)C1c1cccc(O)c1 (stereo not given) | 57.5% (active)
CCCC1(C2CCN(C(=O)[C@H]3C[C@@H]4C=C[C@H]3C4)CC2)NC(=O)N(CCc2cccs2)C1=O (stereo not given in full) | -8.91%
Cc1cc(C)n(-c2ccc(N3CCN(S(=O)(=O)c4ccc(C)c(C)c4)CC3)nn2)n1 | -8.08%
COc1ccc(C(NC(=O)C2CCN(CCCc3ccccc3)CC2)c2cccs2)cc1 (stereo not given) | -2.89%
Cc1ccccc1N1CCn2c1nc1c2c(=O)n(CCN2CCOCC2)c(=O)n1C | -8.88%
c1cc(C2CCN(C3CCC4(CCNCC4)CC3)CC2)ccn1 | -9.51%
CCc1nc2c(OCCOc3ccc(F)cc3)cccn2c1N(C)C(C)=O | -2.77%
Cc1ccc(C)c(NC(=O)Cn2nc3c(=O)n(-c4ccc(Br)cc4)ccn3c2=O)c1 | -5.88%
O=C(Nc1ccc(-c2ccccc2)cc1)N[C@@H](Cc1ccccc1)C(=O)N1CCC(C(=O)N2CCOCC2)CC1 | 1.19%
COc1ccc(-c2cc(NC(=O)c3cc(F)cc(C(F)(F)F)c3)n(-c3ccc(C)cc3)n2)cc1 | -4.28%
CCOC(=O)C1=C(O)/C(=C\c2cc(O)cc(O)c2)SC1=Nc1cccc(C(F)(F)F)c1 | -2.35%
CC1(C(=O)Nc2cccc3cccnc23)CCN1C(=O)Cc1ccccc1Cl (stereo not given) | -5.18%

SMILES | inhibition
COc1ccc(CC(=O)NNC(=O)c2cccn(Cc3ccc(F)cc3)c2=O)cc1 | -6.25%
COc1cccc(C(CN2CCN(C(=O)c3oc4ccccc4c3C)CC2)OCc2cccc(Cl)c2)c1 (stereo not given) | -3.76%
O=C1OC(c2ccc(Cl)cc2)=NC1=Cc1ccc(N2CCOCC2)s1 | -5.28%
O=C(Cc1ccc2c(c1)CCC2)Nc1nn2cnnc2s1 | -17.7%
S=C(NN=CC1CC=CCC1)NC1CCCCC1 (stereo not given) | -5.67%
O=C1NC2(CCN(Cc3ccccc3[N+](=O)[O-])CC2)Nc2ccc(Br)cc21 | -4.81%
COc1ccccc1C1=NOC(CN(Cc2ccccc2Cl)C(=O)C2CCC2)C1 (stereo not given) | -4.91%
CC1=C(C(=O)OCC(C)C)C23C(=O)c4ccccc4C2(OC(=N)C3C#N)O1 (stereo not given) | -3.99%
O=C(Nc1nnc(C23CC4CC(CC(C4)C2)C3)s1)C12CC3CC(CC(C3)C1)C2 | -5.12%
O=c1c(O)c(Br)ccc2c(Br)c(O)c(O)c(O)c12 | 71.1% (active)
COc1ccc(CCOc2nc(-c3ccc(OC)cc3)n(-c3ccc(NC(=O)Nc4ccccc4C)cc3)n2)cc1 | -6.37%
Cn1c(=O)[nH]c(=O)c2c1nc(N1CCN(Cc3ccccc3F)CC1)n2Cc1ccccc1 | -1.19%
Cc1ccccc1-n1cc(CN(C)C(=O)c2cn(Cc3cccc4ccccc34)nn2)cn1 | -7.32%
Cc1cc(OC(=O)c2ccc(OC(C)C)cc2)c([N+](=O)[O-])c(=O)[nH]1 | -0.422%
COc1ccc(CCN(Cc2ccc(C)o2)C(=O)CN(CCN2CCCC2)C(=O)c2ccccc2C)cc1OC | -4.1%
CCn1c(=NC(=O)Cc2ccc(C)c(C)c2)sc2cc3c(cc21)OCCO3 | -9.59%
Oc1c(Cl)cc(Cl)c2ccc(N/N=C\c3cccc(Oc4ccccc4)c3)nc12 | -3.37%
Cc1cc(=O)[nH]c(SCc2cc(-c3ccco3)on2)c1C#N | 9.2%
CCOc1ccc(S(=O)(=O)Nc2ccc3oc(-c4ccccc4)cc3c2)cc1 | -4.93%
N#CC1C(=N)Oc2c(c(=O)oc3ccccc23)C12C(=O)Nc1ccc(Br)cc12 (stereo not given) | -4.42%
CCCS(=O)(=O)N1CCCC(C(=O)NC(C)CC)C1 (stereo not given) | -2.19%
COc1ccc(C23CC4CC(CC(C(=O)NC5CC5)(C4)C2)C3)cc1 | -7.85%

SMILES | inhibition
COc1ccccc1C(=O)N1CCN(c2ccc(F)cc2)C(=O)C1C (stereo not given) | -4.08%
Cc1ccccc1Cc1nc2c(c(=O)[nH]1)CN(C(=O)Cc1ccc(F)cc1)CC2 | -2.79%
CN(C)CCNC(=O)c1nn(-c2cccc(C(F)(F)F)c2)c(=O)n(Cc2ccccc2F)c1=O | 1.41%
COc1ccc(C)cc1S(=O)(=O)Nc1ccccc1C(=O)NCc1cccc(Cl)c1 | -4.63%
C=CCN1C(=O)C2(CC(=O)N(CCc3cccc(OC)c3)C2=O)c2cc(OC)ccc21 (stereo not given) | -2.01%
COc1cccc(CNC(=O)Cn2c3ccc(F)cc3c3ncn(Cc4ccccc4)c(=O)c32)c1 | -6.62%
NC(=O)c1cncc(-n2ccnc2-c2ccccc2)c1 | -8.08%
CCOCCCN(CC(=O)N(Cc1ccccc1)Cc1sccc1C)C(=O)c1cccc(Br)c1 | 1.83%
Cc1nc(SCC(=O)c2ccc(Cl)cc2)c(C#N)c(C)c1C | -5.06%
COc1cccc(Cc2c(C)nc(C)nc2N2CCN(S(=O)(=O)c3ccc(NC(C)=O)cc3)CC2)c1 | -9.89%
O=C(Nc1ccc2c(c1)OCO2)c1cc2nc(-c3ccc(F)cc3)cc(C(F)(F)F)n2n1 | -6.41%
CC(C)(C)n1nc2c(c1NC(=O)c1ccc3c(c1)OCO3)CSC2 | -7.2%
CCOc1ccccc1NC(=O)CC(=O)N1[C@H](C)CCC[C@@H]1C | -17.8%
COc1ccc(CCNC(=O)CCc2cc3c(n2-c2ccc(OC)cc2)-c2ccccc2CC3)cc1 | -9.29%
N#CC1C(=N)SC(=N)C(C#N)C1c1ccco1 (stereo not given) | 36.2%
O=c1n(Cc2noc(-c3ccoc3)n2)nnn1-c1cccs1 | -17.5%
O=C1c2ccccc2C(=O)N1CN(C(=O)C(F)(F)F)c1ccc(I)cc1 | -2.77%
COc1ccccc1C(=O)N1CCN(CC(OCc2c(F)cccc2F)c2ccc(Cl)cc2)CC1 (stereo not given) | -2.63%
Cc1cnc(C(=O)N2CC(c3ccncc3)C2)cn1 | -13.8%
